# Bioassay records: PubChem, National Center for Advancing Translational Sciences (NCATS)
# Pf growth 96h: Primary qHTS for delayed death inhibitors of the malarial parasite plastid, 96 hour incubation. P. falciparum luciferase reporter growth, 96 h. Potency, µM (series often up to 28.7 µM), without a hit: top-dose activity change, negative = inhibition, most hits filed as inhibitors. hit rate 6.9% among 320,000; also: % is scaled to controls: 0 for no effect and ±100 for the full control effect
#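 Parasite growth measured via integrated firefly luciferase reporter in P. falciparum. Infected erythrocytes at 2% hematocrit, 0.05% parasitemia final were treated 96 hours at 37 C under 5% CO2, and luminescence was read.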
# Pf growth 48h: Primary qHTS for delayed death inhibitors of the malarial parasite plastid, 48 hour incubation; P. falciparum luciferase growth in erythrocytes, 48 h; Potency, µM (top dose mostly 28.7 µM), for the others: at the highest dose activity change, negative = inhibition, usual class: inhibitors; hit rate 5.9% among 310,000; AID 504832, 2011; also: % is scaled to controls: 0 for no effect and ±100 for the full control effect
#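 Parasite viability was followed by luminescence of a genomically integrated firefly luciferase. Cultures held 0.1% parasitemia at 2% hematocrit (final), incubated under 5% CO2 at 37 C.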
# NS1 function inh: qHTS Assay for Inhibitors of Influenza NS1 Protein Function | Potency, µM (titrated, usually from 46.1 µM), inactives show at the highest dose activity, positive = more growth | hit rate 0.4% among 270,000; calls by dose curve; also: actives are rising curves; nearly all actives have a fitted effect of over 50% in size
#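 S. cerevisiae expressing influenza A NS1, grown in glucose, washed, then diluted 1:100 into pH 6.0 -URA galactose medium with 23 nl compound. Growth recovery read as OD600; NS1-free strain serves as control.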
# Sm TGR inh: qHTS Assay for the Inhibitors of Schistosoma Mansoni Peroxiredoxins. Schistosoma mansoni thioredoxin glutathione reductase (TGR), Q962Y6. Potency, µM (top dose mostly 114 µM), without a hit: at the top dose activity change, negative = inhibition, most hits filed as inhibitors. hit rate 3% among 360,000. purified TGR, DTNB reduction, TNB absorbance 405 nm. AID 485364, 2010; also: % is scaled to controls: 0 for no effect and ±100 for the full control effect; nearly all actives have a fitted effect of over 60% in size
#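 First, TGR (20 nM dispensed) and NADPH were mixed with compound. Second, a 15 min room-temperature incubation followed. Third, further NADPH and then DTNB were added to start the reaction. Finally, TNB absorbance was monitored kinetically.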
# AMA1-RON2 inh: qHTS for Inhibitors of AMA1-RON; Towards Development of Antimalarial Drug Lead: Primary Screen; Plasmodium falciparum AMA1 (3D7) - RON2 peptide interaction; AID 720542, 2013; hit rate 0.2% among 360,000; Potency, µM (top dose mostly 58.2 µM), for the others: top-dose activity change, negative = inhibition, usual class: inhibitors; AlphaScreen AMA1-biotinylated RON2 peptide binding;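 also: 0% = vehicle wells and -100% = peptide control; nearly all actives have a fitted effect of over 45% in size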
#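 AMA1 (3D7) with his tag at 25 nM final met compounds first, then biotinylated RON2 peptide at 25 nM; detection used donor plus acceptor beads, 10 µg/mL apiece, read by AlphaScreen after 30 min at room temperature.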
# Starred values were filed as active, the others as inactive; u = inconclusive; x = no result given; [ ] = dose if it differs, or a comment. An excerpt weighted towards active compounds, which were near 11% of everything screened. Unless noted, calls follow the shape of the dose curve; as a rule, active = well fitted curve in the direction sought with a large enough effect; inconclusive = small, poorly fitted or top-dose-only effect, or another doubt; inactive = no such curve, though single readings can be large; an effect the other way counts as inactive or inconclusive. Potency is read from the fitted curve at half-maximal effect.
SMILES,Pf growth 96h,Pf growth 48h,NS1 function inh,Sm TGR inh,AMA1-RON2 inh
Clc1ccccc1/C=C/c1nc(-c2ccccn2)no1,66.7%,2.08µM*,-5.5%,18.4%,2.3%
CC(NC=O)c1nc2ccccc2n1CCc1ccccc1 (stereo unspecified),u,0.0%,2.4%,-4.6%,-1.4%
CCS(=O)(=O)c1ncc(Cl)c(C(=O)NCc2ccc(OC)cc2)n1,x,x,x,10µM*,x
CC(C(=O)OCC(=O)NC1CCCCC1)N1C(=O)c2ccccc2C1=O (stereo unspecified),x,x,x,x,-11.9%
O=C(CSc1ccc2nc(-c3ccccc3)cn2n1)NCC1CCCO1 (stereo unspecified),5.22µM*,67.3%,-2.4%,2.8%,-13.1%
Cc1ccc(/C=C2/NC(=O)N(Cc3ccc(Br)cc3)C2=O)o1,-24.8%,-16.7%,-43.8%,50.1µM*,56.3%
CCOC(=O)[C@]12CCCC=C1N(Cc1ccc3c(c1)OCO3)C(=O)[C@H](CC(=O)NCCCCc1ccccc1)C2,x,x,x,x,0.6%
CCCCn1c(N)c(N(CC(C)C)C(=O)c2cc(S(=O)(=O)N3CCOCC3)ccc2Cl)c(=O)[nH]c1=O,0.3%,u,x,-2.6%,-9.9%
Cc1nn2c(-c3ccc(S(=O)(=O)N4CCN(CCO)CC4)o3)nnc2c2ccccc12,10.4µM*,9.28µM*,-11.2%,-18.7%,-6.3%
CCOc1cc(/C=C2\C(=N)N3N=C(CC)SC3=NC2=O)ccc1OCCOc1ccc(NC(C)=O)cc1,2.62µM*,u,-0.1%,2.0%,19.7%
CNC(=O)c1cc(NC(=O)CCn2nc(-c3ccccc3)c3ccccc3c2=O)ccc1OC,0.828µM*,2.08µM*,-1.3%,-4.6%,-7.2%
COc1ccc(N2CCN(c3cc(C)c4ccc(O)cc4n3)CC2)cc1,125.9%,13.1µM*,-31.4%,2.5%,-27.8%
CC1=NN(c2ccccc2)C(=O)/C1=C/C=C/c1ccccc1,u,u,-7.9%,-10.7%,3.16µM*
COc1cc2c(cc1OC)C1O[C@](CCCCN3C(=O)c4ccccc4C3=O)(C2)Oc2c1c(=O)oc1ccc(F)cc21,-13.9%[5.75 µM],u,29.8%,2.51µM*,x
Cc1cccc(N2C(N)=NC(N)=NC23CCCCC3)c1,u,2.08µM*,-1.7%,-3.0%,-11.1%
CCCc1nc([N+](=O)[O-])c(S(=O)(=O)c2ccccc2)n1CC(C)C,11.7µM*,9.28µM*,-3.8%,0.891µM*,7.3%
O=S(=O)(CCNC1CC1)NC1CCCCC1,x,x,x,x,-2.0%
CSc1ccc(C(=S)N2CCN(C(c3ccccc3)c3ccccc3)CC2)cc1,5.22µM*,x,18.6%,8.5%,u
O=C(c1cccs1)N1CCN(S(=O)(=O)c2ccccc2)CC1,-3.2%,x,5.1%,8.6%,4.6%
O=C(CN1CCN(c2ccccc2O)CC1)Nc1cc(S(=O)(=O)N2CCCC2)ccc1Cl,3.29µM*,4.15µM*,x,-2.1%,15.4%
CC1(C)Cc2c(cnn2-c2ccccc2)C(NC(=O)c2ccc[n+]([O-])c2)C1 (stereo unspecified),9.2%,4.9%,21.4%,0.0%,5.8%
O=C(O)c1ccc2c(c1)C(=O)/C(=C\c1ccco1)C2=O,11.7µM*,-12.8%,x,7.08µM*,-24.8%
Cc1ccc(NS(=O)(=O)c2ccc3[nH]c(=O)oc3c2)c(C)c1,u,20.5%,-4.6%,-3.4%,-3.4%
C=C(C)Cn1c(=O)c2c(nc3n2CC(C)CN3Cc2ccccc2)n(C)c1=O (stereo unspecified),u,u,-12.4%,1.5%,0.0%
COc1ccccc1C(=O)NC(=O)COC(=O)C1CC2CCCC(C1)C2=O (stereo unspecified),-21.0%,4.2%,-2.3%,-5.7%,8.5%
SMILES,Pf growth 96h,Pf growth 48h,NS1 function inh,Sm TGR inh,AMA1-RON2 inh
CCOC(=O)C1(CCOc2ccccc2)CCN(Cc2cc(OC)ccc2OC)CC1,0.0%,u,2.6%,-10.3%,-11.8%
Cc1ccnc(NC(c2ccsc2)c2ccc3ccc(C)nc3c2O)c1 (stereo unspecified),-1.1%,u,-3.7%,x,30.6%
CCCn1c2ccccc2c2cnn(CC(=O)NCCc3ccc(OCC)cc3)c(=O)c21,x,x,x,8.1%,x
Cn1cccc1/C=N/N1CCN(Cc2cccc3ccccc23)CC1,1.8%,-6.3%,1.4%,u,20µM*
O=C(CN1C(=O)NC2(CCCC2)C1=O)NCCc1ccc(Cl)cc1Cl,2.4%,-7.8%,x,2.7%,2.2%
O=C(O)C(Sc1ccc(Cl)cc1)Sc1ccc(Cl)cc1,x,x,-12.1%,x,x
CCn1nc(/C=C/c2ccccc2)nc2c(=O)n(C)c(=O)nc1-2,11.7µM*,-3.3%,-1.6%,-34.6%,10.8%
COc1ccc(/C=C/C(=O)N(CC(C)C)C2CCS(=O)(=O)C2)cc1 (stereo unspecified),u,-8.3%,x,-9.6%,11.8%
CCN(C(=O)COC(=O)c1[nH]c(C)c(C(C)=O)c1C)C1CCS(=O)(=O)C1 (stereo unspecified),13.4%,u,2.8%,13.8%,-4.5%
COC(=O)c1ccc(NC(=S)NCCc2ccccc2)cc1,u,-9.4%,15.7%,-24.9%,-7.1%
CCOC(=O)c1ccc[n+](CC(=O)c2ccc(OC)cc2)c1,11.5%,-4.7%,11.0%,0.0%,-9.7%
CC(C)[N+](C)(CCOC(=O)C1c2ccccc2Oc2ccccc21)C(C)C,0.0147µM*,u,-3.3%,17.5%,-14.5%
CC(C)c1ccc2c(c1)CCC1C(C)(CN)CCCC21C (stereo unspecified),10.4µM*,u,7.6%,9.1%,5.8%
Cc1ccc(C)c(-c2csc(NC(=O)c3cnccn3)n2)c1,11.7µM*,u,x,1.4%,45.8%
CC1C(=O)N2CCCc3cc(NC(=O)COc4ccccc4)cc1c32 (stereo unspecified),37.7%,-0.4%,x,4.0%,-7.9%
COc1ccc(/C(O)=C/c2nc3ccc(C(=O)NCCc4cccc(C)c4)cc3[nH]c2=O)cc1OC,u,4.65µM*,u,4.6%,7.7%
Cc1ccc(S(=O)(=O)NCc2ccc(C(=O)NC3CCC(O)CC3)cc2)cc1C (stereo unspecified),u,u,x,-4.2%,13.0%
Cc1ccc(C(=O)N2CCCCC2)cc1NC1=C(Cl)C(=O)N(Cc2ccccc2)C1=O,5.22µM*,4.65µM*,x,2.9%,-2.0%
CCOC(=O)C1(CCOC)CCN(Cc2ccccc2-c2ccco2)CC1,u,u,2.7%,35.5µM*,-10.1%
O=C1c2ccc(-c3ccc(F)cc3OCc3ccccc3)cc2S(=O)(=O)c2cccc(C(=O)N3CCCC3)c21,u,4.65µM*,x,-8.8%,-28.3%
CCCCOc1ccc(C(=O)N/C(=C\c2cccc([N+](=O)[O-])c2)C(=O)OC(C)C)cc1,0.465µM*,0.586µM*,6.1%,36.7%,-3.3%
COCCn1c(C)cc(C(=O)COC(=O)/C=C/c2c(C)nn(C3CCS(=O)(=O)C3)c2Cl)c1C (stereo unspecified),u,u,x,-2.2%,6.8%
